In PubChem BioAssay (Tox21):
Records with an inconclusive call do not appear. Where a call stands in place of a potency, no number is given. Activity calls are given as the source filed them. Unless noted, calls come from the whole dose curve; as a rule, active = well fitted curve in the direction sought with a large enough effect in the repeat runs; inconclusive = weak or mixed curves; inactive = no such curve, though single readings can be large; an effect the other way counts as inactive or inconclusive.

Assays:
[1] = qHTS assay to identify small molecule antagonists of the androgen receptor (AR) signaling pathway using the MDA cell line in the presence of 0.5 nM R1881 - cell viability counter screen (AID 1259242); note: nearly all actives have a fitted effect of over 45% in size; note: potency is the fitted concentration of half-maximal effect
Summary of the method: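 Viability of MDA-kb2 cells was multiplexed with the luciferase AR readout; after 16 hr with compounds and R1881 at 0.5 nM final, CellTiter-Fluor fluorescence was recorded.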

[2] = biological target: Androgen receptor (Homo sapiens) (UniProt P10275); experiment: qHTS assay to identify small molecule antagonists of the androgen receptor (AR) signaling pathway using the MDA cell line in the presence of 0.5 nM R1881 (AID 1259243); note: nearly all actives have a fitted effect of over 50% in size; note: potency is the fitted concentration of half-maximal effect
Sequence of Androgen receptor (Homo sapiens) (P10275 whole entry, looked up): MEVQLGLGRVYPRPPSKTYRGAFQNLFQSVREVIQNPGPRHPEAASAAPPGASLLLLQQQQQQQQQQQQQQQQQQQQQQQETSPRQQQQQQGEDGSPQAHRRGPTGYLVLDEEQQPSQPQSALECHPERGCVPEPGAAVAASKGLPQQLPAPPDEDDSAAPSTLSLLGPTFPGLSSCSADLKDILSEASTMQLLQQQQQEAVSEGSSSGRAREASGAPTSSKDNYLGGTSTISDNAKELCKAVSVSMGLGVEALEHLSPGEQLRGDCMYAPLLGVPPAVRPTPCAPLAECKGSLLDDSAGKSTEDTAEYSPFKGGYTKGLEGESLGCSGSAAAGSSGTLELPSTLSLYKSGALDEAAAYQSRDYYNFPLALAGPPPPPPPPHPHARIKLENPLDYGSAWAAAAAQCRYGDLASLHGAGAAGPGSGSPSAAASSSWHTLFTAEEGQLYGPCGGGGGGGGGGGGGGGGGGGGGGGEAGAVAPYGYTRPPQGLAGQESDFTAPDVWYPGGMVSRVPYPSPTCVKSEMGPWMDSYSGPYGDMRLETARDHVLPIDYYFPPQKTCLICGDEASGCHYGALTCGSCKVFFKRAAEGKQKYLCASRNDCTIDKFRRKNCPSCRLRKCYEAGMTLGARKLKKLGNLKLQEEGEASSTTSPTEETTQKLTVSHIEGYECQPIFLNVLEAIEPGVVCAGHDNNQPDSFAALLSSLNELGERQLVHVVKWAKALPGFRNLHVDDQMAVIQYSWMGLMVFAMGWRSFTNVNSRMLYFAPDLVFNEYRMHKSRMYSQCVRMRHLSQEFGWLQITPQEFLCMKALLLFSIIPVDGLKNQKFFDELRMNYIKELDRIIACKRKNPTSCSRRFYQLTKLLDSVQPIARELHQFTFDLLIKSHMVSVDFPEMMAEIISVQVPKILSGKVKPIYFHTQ
Summary of the method: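 Reporter cells cultured without CO2 receive test chemicals, then 0.5 nM R1881 final; after 16 hr at 37C, ONE-Glo is added and light output recorded.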

[3] = biological target: Estrogen receptor (Homo sapiens) (UniProt P03372); experiment: qHTS assay to identify small molecule antagonists of the estrogen receptor alpha (ER-alpha) signaling pathway using the BG1 cell line in the presence of 0.1 nM 17-beta-estradiol (AID 1259244); note: nearly all actives have a fitted effect of over 50% in size; note: potency is the fitted concentration of half-maximal effect
Sequence of Estrogen receptor (Homo sapiens) (P03372 whole entry, looked up): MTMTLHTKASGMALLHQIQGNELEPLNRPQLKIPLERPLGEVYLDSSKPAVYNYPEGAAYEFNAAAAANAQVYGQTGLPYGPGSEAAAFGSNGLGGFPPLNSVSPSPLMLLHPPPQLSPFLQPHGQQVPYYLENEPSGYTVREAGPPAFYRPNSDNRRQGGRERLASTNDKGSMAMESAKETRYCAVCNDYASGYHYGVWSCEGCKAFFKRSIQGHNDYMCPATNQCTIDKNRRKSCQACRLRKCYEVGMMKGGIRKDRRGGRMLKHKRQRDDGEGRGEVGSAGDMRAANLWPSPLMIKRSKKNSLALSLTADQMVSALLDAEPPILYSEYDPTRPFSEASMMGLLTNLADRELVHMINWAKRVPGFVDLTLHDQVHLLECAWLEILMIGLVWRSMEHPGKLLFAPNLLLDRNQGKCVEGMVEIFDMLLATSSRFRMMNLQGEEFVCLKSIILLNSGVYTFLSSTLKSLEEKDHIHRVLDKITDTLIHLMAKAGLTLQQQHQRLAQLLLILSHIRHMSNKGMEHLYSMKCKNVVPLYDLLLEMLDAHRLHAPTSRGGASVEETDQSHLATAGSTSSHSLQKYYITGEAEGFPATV
Summary of the method: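 Estradiol at 0.1 nM (final) stimulates the endogenous ER-alpha of VM7Luc4E2 cells carrying an ERE-driven luciferase; compounds are co-incubated 22 h at 37C and luciferase output quantified by luminescence.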

[4] = qHTS assay to identify small molecule HDAC inhibitors (AID 1259364); note: potency is the fitted concentration of half-maximal effect;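 note: wild-type HCT-116 cells with endogenous class I/II HDAC activity; nearly all actives have a fitted effect of over 45% in size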
Summary of the method: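 Read-out: luminescence of HDAC-Glo I/II reagent, 30 min RT, reflecting class I/II deacetylase activity in whole HCT-116 cells pre-exposed 2 h to DMSO-dissolved compounds.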

[5] = qHTS assay to identify small molecule HDAC inhibitors - cell viability counter screen (AID 1259365); note: series mostly up to about 92 µM; nearly all actives have a fitted effect of over 50% in size
Summary of the method: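 After overnight seeding at 1,500 cells per well, wild-type HCT-116 cultures took up compounds in DMSO for 2hr at 37 C. Viable cell content came from luminescence with CellTiter-Glo.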

[6] = qHTS assay to identify small molecule agonists of the sonic hedgehog signaling (Shh) pathway - cell viability counter screen (AID 1259366); note: nearly all actives have a fitted effect of over 50% in size; note: potency is the fitted concentration of half-maximal effect
Summary of the method: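 Same-well cytotoxicity read. Gli1-Luc reporter 3T3 cells; compounds 24hr, 37C/5% CO2; CellTiter-Fluor fluorescence.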

[7] = qHTS assay to identify small molecule antagonists of the sonic hedgehog signaling (Shh) pathway - cell viability counter screen (AID 1259367); note: nearly all actives have a fitted effect of over 55% in size
Summary of the method: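 Cells: 3T3 Gli1-Luc, 2,000/well, 4 hr pre-incubation. Compounds in DMSO, then conditioned medium. Incubation 24 hr, 37C, 5% CO2. CellTiter-Fluor at 23 hr, 1 hr, fluorescence.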

[8] = qHTS assay to identify small molecule agonists of the sonic hedgehog signaling (Shh) pathway (AID 1259368; calls by dose curve;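 note: NIH/3T3-derived 3T3Gli1-Luc cells carrying a stable Gli1-driven firefly luciferase reporter; series mostly up to about 92 µM; nearly all actives have a fitted effect of over 15% in size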)
Summary of the method: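 A Gli1 transcriptional response element controlled firefly luciferase in 3T3Gli1-Luc cells. Compounds and a positive control were added 4 hr after plating, and cells were incubated a further 24 hr at 37 C before luminescence detection.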

[9] = qHTS assay to identify small molecule antagonists of the sonic hedgehog signaling (Shh) pathway (AID 1259369; calls by dose curve; note: nearly all actives have a fitted effect of over 45% in size; note: potency is the fitted concentration of half-maximal effect)
Summary of the method: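 For antagonist detection, the reporter line received test compounds together with conditioned medium, incubated 24hr at 37 C, 5% CO2, then luminescence was recorded following 30min room-temperature luciferase reagent incubation.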

[10] = biological target: Estrogen receptor beta (Homo sapiens) (UniProt Q92731); experiment: qHTS assay to identify small molecule agonists of the estrogen receptor beta (ER-beta) signaling pathway (AID 1259377; active = well fitted activation curve with a large enough effect in the signal ratio in the repeat runs, not every such curve was filed as active; the % refers to the signal ratio)
Sequence of Estrogen receptor beta (Homo sapiens) (Q92731 whole entry, looked up): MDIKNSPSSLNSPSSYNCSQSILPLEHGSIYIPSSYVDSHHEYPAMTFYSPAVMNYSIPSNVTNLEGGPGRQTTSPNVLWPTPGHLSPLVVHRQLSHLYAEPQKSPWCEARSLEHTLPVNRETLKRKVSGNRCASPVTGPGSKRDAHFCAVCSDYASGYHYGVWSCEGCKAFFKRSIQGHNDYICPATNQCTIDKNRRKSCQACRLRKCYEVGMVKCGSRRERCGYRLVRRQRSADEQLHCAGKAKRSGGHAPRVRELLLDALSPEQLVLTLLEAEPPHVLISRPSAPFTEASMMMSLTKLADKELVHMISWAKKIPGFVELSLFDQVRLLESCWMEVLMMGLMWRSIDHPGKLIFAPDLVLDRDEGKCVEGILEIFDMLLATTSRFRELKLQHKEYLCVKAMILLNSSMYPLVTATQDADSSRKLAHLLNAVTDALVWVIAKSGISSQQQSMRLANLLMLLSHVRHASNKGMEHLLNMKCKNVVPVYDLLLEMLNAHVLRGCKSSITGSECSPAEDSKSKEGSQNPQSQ
Summary of the method: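 Read-out: beta-lactamase FRET fluorescence. Cell line: ER-beta-UAS-bla HEK293T in 2% charcoal-stripped FBS. Exposure: 16 hr at 37C. Substrate step: 2 h at room temperature.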

[11] = biological target: Estrogen receptor beta (Homo sapiens) (UniProt Q92731); experiment: qHTS assay to identify small molecule antagonists of the estrogen receptor beta (ER-beta) signaling pathway (AID 1259378; active = well fitted inhibition curve with a large enough effect in the signal ratio in the repeat runs, not every such curve was filed as active; the % refers to the signal ratio)
Summary of the method: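 Antagonist mode: compounds added to beta-lactamase reporter HEK293T ER-beta-UAS cells stimulated with E2 (1nM final), 16 hr at 37C. LiveBLAzer B/G FRET substrate, 2 hours room temperature, fluorescence read-out.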

[12] = qHTS assay to identify small molecule agonists of the androgen receptor (AR) signaling pathway in the presence of an antagonist - cell viability counter screen (AID 1259379); note: nearly all actives have a fitted effect of over 25% in size; note: potency is the fitted concentration of half-maximal effect
Summary of the method: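 Seed MDA-kb2 at 3,000 cells/well; incubate 5 hr, 37C, 0% CO2. Add nilutamide to 3.0uM final, then pin compounds at 15 concentrations. Incubate 16 hr. Add CellTiter-Fluor at 15 hr, read fluorescence after 1 hr.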

[13] = qHTS assay to identify small molecule agonists of the estrogen receptor beta (ER-beta) signaling pathway - cell viability counter screen (AID 1259380); note: nearly all actives have a fitted effect of over 30% in size; note: potency is the fitted concentration of half-maximal effect
Summary of the method: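 CellTiter-Glo read, 30 min RT, same wells as bla assay; cells ER-beta-UAS-bla HEK293T; 16 hr compound, 37C; medium 2% charcoal-stripped FBS.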

[14] = biological target: Androgen receptor (Homo sapiens) (UniProt P10275); experiment: qHTS assay to identify small molecule agonists of the androgen receptor (AR) signaling pathway in the presence of an antagonist (AID 1259381; calls by dose curve; note: nearly all actives have a fitted effect of over 15% in size)
Summary of the method: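 Test compounds at 15 concentrations were incubated for 16hr with MDA-kb2 reporter cells in presence of 3.0uM nilutamide (final). Signal: ONE-Glo luciferase luminescence.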

[15] = qHTS assay to identify small molecule antagonists of the estrogen receptor beta (ER-beta) signaling pathway - cell viability counter screen (AID 1259382);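 note: HEK293T cells carrying ER-beta-UAS-bla reporter stimulated with estradiol; series mostly up to about 92 µM; nearly all actives have a fitted effect of over 55% in size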
Summary of the method: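 In this multiplexed counter screen, cells were seeded at 2,000 per well in medium with 2% charcoal-stripped FBS and incubated 6 hr before compound and 1nM final E2 were added. Sixteen hours later, ATP-based luminescence reported viability.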

[16] = biological target: Estrogen receptor (Homo sapiens) (UniProt P03372); experiment: qHTS assay to identify small molecule agonists of the estrogen receptor alpha (ER-alpha) signaling pathway in the presence of an antagonist (AID 1259383; calls by dose curve; note: top concentration of the series differs between compounds; nearly all actives have a fitted effect of over 15% in size)
Summary of the method: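 Stably transfected VM7Luc4E2 reporter cells, kept 5 days in charcoal-stripped serum, received ICI-182,780 at 10.0nM final before compound addition. Following 22hr incubation at 37C and 5% CO2, luciferase signal was read by luminescence.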

[17] = qHTS assay to identify small molecule agonists or antagonists of the thyroid stimulating hormone receptor (TSHR) signaling pathway - wild type cell line counter screen (AID 1259384; calls by dose curve)
Summary of the method: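 Counter screen in untransfected Hek293: compounds (15-point titration, triplicate) plus phosphodiesterase inhibitor Ro20-1724 added after 18 h plating; 30 min RT. Intracellular cAMP via competitive d2/cryptate immunoassay, 1 h incubation.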

[18] = biological target: Thyrotropin receptor (Homo sapiens) (UniProt P16473); experiment: qHTS assay to identify small molecule antagonists of the thyroid stimulating hormone receptor (TSHR) signaling pathway (AID 1259385; calls by dose curve; note: nearly all actives have a fitted effect of over 20% in size; note: potency is the fitted concentration of half-maximal effect)
Sequence of Thyrotropin receptor (Homo sapiens) (P16473 whole entry, looked up): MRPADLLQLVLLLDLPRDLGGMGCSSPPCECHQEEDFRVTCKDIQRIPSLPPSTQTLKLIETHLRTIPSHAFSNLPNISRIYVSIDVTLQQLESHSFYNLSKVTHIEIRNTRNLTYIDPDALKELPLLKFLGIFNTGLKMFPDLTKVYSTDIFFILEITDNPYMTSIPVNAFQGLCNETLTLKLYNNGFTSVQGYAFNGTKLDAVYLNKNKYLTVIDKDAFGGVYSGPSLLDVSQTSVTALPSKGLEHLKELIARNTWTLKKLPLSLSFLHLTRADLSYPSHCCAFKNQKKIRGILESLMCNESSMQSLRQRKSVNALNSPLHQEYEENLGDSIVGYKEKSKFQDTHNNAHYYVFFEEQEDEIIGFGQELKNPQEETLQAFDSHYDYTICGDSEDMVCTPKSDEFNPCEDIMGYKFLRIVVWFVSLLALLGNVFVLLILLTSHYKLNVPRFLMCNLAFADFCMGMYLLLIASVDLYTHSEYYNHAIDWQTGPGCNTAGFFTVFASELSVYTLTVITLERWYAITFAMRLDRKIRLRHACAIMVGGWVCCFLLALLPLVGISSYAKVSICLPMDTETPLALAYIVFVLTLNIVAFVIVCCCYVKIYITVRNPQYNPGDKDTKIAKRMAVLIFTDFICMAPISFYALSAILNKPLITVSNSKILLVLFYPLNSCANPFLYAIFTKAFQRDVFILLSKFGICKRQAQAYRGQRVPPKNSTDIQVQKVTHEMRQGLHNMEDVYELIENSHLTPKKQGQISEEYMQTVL
Summary of the method: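 Antagonist mode: compound-treated TSHR-expressing HEK293 cells were stimulated with 1.5 ng/mL TSH (final) in presence of Ro20-1724 for 30 min at RT. HTRF cAMP detection after 1 h; each compound tested at 15 concentrations, triplicate.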

[19] = qHTS assay to identify small molecule agonists of the estrogen receptor alpha (ER-alpha) signaling pathway in the presence of an antagonist - cell viability counter screen (AID 1259386);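 note: cells exposed to compounds for 22 h at 37 °C before the viability read; nearly all actives have a fitted effect of over 30% in size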; note: potency is the fitted concentration of half-maximal effect
Summary of the method: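 Viability counter screen using VM7Luc4E2 (full-length ER-alpha, four ERE-luciferase). The cells were treated with compounds alongside ICI-182,780 10.0nM for 22hr, and live-cell protease fluorescence was quantified with CellTiter-Fluor.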

[20] = qHTS assay to identify small molecule phospholipidosis (PLD) inducers (AID 1259344; active = well fitted curve in the direction sought with a large enough effect; an effect the other way counts as inactive or inconclusive)
Summary of the method: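 Phospholipidosis is scored by imaging LipidTOX-stained pits in HepG2 cells exposed to compound for 24 h at 37 C; pit counts and integrated intensities per well and per cell serve as outputs.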

Row | SMILES | Potency [1] | Potency [2] | Potency [3] | Potency [4] | Potency [5] | Potency [6] | Potency [7] | Potency [8] | Potency [9] | Potency [10] | Potency [11] | Potency [12] | Potency [13] | Potency [14] | Potency [15] | Potency [16] | outcome [17] | Potency [18] | Potency [19] | outcome [20]
1 | CCCCCCCCCCCCCCC[C@H](O)[C@@H](N)CO | inactive | inactive | inactive | inactive | inactive | inactive | inactive | inactive | inactive | inactive | inactive | inactive | inactive | inactive | inactive | inactive | inactive | 26.6 µM (active) | inactive | 
2 | CC(C)(O)c1ccccc1CC[C@@H](SCC1(CC(=O)O)CC1)c1cccc(/C=C/c2ccc3ccc(Cl)cc3n2)c1 | inactive | inactive | inactive | inactive | inactive | inactive | inactive | inactive | inactive | inactive |  | inactive |  | inactive | inactive | inactive | inactive | inactive | inactive | inactive
3 | Nc1c(I)cc(I)c(C(=O)N(CCC(=O)O)c2ccccc2)c1I | inactive | inactive |  | inactive | inactive | inactive | inactive | inactive | inactive |  |  | inactive | inactive | inactive | inactive |  |  |  | inactive | 
4 | Cc1ccc(Nc2nccc(N(C)c3ccc4c(C)n(C)nc4c3)n2)cc1S(N)(=O)=O | inactive | 11.9 µM (active) |  | inactive | inactive |  | inactive | inactive | 1.88 µM (active) | inactive |  | inactive |  | inactive | inactive | inactive |  |  |  | 
5 | Cn1c(=O)c2c(ncn2CC(=O)O)n(C)c1=O | inactive | inactive | inactive | inactive | inactive | inactive | inactive | inactive | inactive | inactive |  | inactive |  | inactive | inactive |  | inactive | inactive | inactive | 
6 | C[Si]1(C)O[Si](C)(C)O[Si](C)(C)O1 | inactive | inactive |  | inactive | inactive | inactive | inactive | inactive | inactive |  |  | inactive | inactive | inactive |  |  | inactive | inactive | inactive | 
7 | c1cnc2c(n1)CCCC2 | inactive | inactive |  | inactive |  | inactive | inactive | inactive | inactive | inactive |  | inactive | inactive | inactive | inactive |  | inactive | inactive | inactive | 
8 | CC(C)=CC=O | inactive | inactive | inactive | inactive |  | inactive | inactive | inactive |  | inactive | inactive | inactive | inactive | inactive |  | inactive |  |  | inactive | 
9 | COc1ccc([C@@H]2Sc3ccccc3NC(=O)[C@@H]2O)cc1 | inactive | inactive |  | inactive | inactive | inactive | inactive | inactive | inactive |  |  | inactive | inactive | inactive |  | inactive | inactive | inactive | inactive | 
10 | O=C(O)c1c(O)c(-c2ccccc2)nc2ccccc12 | inactive | inactive | inactive | inactive | inactive | inactive | inactive | inactive | inactive |  |  | inactive |  | inactive |  | inactive | inactive |  | inactive | 
11 | Cc1cc2nc3ccc(=[N+](C)C)cc-3sc2cc1N | 2.66 µM (active) | 1.5 µM (active) | 26.6 µM (active) | 10.6 µM (active) |  | 9.44 µM (active) | inactive | inactive |  | inactive |  | 3.76 µM (active) | 4.22 µM (active) | inactive |  | inactive |  |  | 29.8 µM (active) | 
12 | C=CC(=C)CCCC(C)(C)OC(C)=O | inactive | inactive |  | inactive | inactive | inactive | inactive | inactive | inactive | inactive | inactive | inactive | inactive | inactive | inactive |  | inactive | inactive | inactive | 
13 | C=CCOC(=O)/C=C\C(=O)OCC=C | inactive | inactive | inactive | inactive | inactive | inactive | inactive | inactive |  |  |  | inactive | inactive | inactive | inactive | inactive | inactive | inactive | inactive | 
14 | O=C(O)Cc1ccc(-c2ccccc2)cc1 | inactive | inactive | inactive |  | inactive | inactive | inactive | inactive | inactive |  |  | inactive | inactive | inactive | inactive | inactive | inactive | inactive | inactive | 
15 | CC(C)(C)CC(C)(C)c1ccc(OCCO)cc1 | 48.3 µM (active) | 6.82 µM (active) | 10.8 µM (active) | inactive | inactive |  |  | inactive |  | inactive |  | 30.5 µM (active) |  | inactive |  | inactive |  |  | 34.2 µM (active) | 
16 | C/C(=N/NC(=O)c1ccncc1)C(=O)O | inactive | inactive | inactive | inactive | inactive | inactive | inactive | inactive |  |  |  | inactive | inactive | inactive | inactive | inactive | inactive |  | inactive | 
